Measurements from PubChem BioAssay AID1463 (National Center for Advancing Translational Sciences (NCATS), 2008).
“And” between values parts separate entries of the source, which are not always exact repeats. Identical values can stand only once. Among all 280,000 compounds or so, about 2,600 (0.93%) were called active. Where a call stands in place of a potency, no number is given. About 8% were inconclusive and are not listed. Calls come from the whole dose curve; as a rule, active = well fitted curve in the direction sought with a large enough effect; inconclusive = small, poorly fitted or top-dose-only effect; inactive = flat fitted curve, though single readings scatter. For the sample, actives were picked, then their nearest neighbours and some compounds at random.

Assay: Counterscreen qHTS for Inhibitors of Tau Fibril Formation, Fluorescence Polarization; note: nearly all actives have a fitted effect of over 55% in size
Conditions: tau K18 P301L (four-repeat tau fragment) Alexa594 fluorescence, heparin fibrillization; series mostly up to 57.7 µM
Source text: NIH Molecular Libraries Probe Production Network [MLPCN]
NIH Chemical Genomics Center [NCGC]
Assay Provider: Carlo Ballatore, University of Pennsylvania
The microtubule-associated protein tau is an abundant protein in the axons of neurons that stabilizes microtubules. With its ability to modulate microtubule dynamics, tau contributes directly or indirectly, to key structural and regulatory cellular functions. Particularly important is the influence tau exerts on axonal transport, which allows signaling molecules, trophic factors and other essential cellular constituents to travel along the axons. Under pathological conditions, tau becomes sequestered into insoluble aggregates called neurofibrillary tangles. This phenomenon is believed to have pathological consequences by promoting axonal transport deficits that ultimately lead to synaptic dysfunction and neuronal loss. To identify inhibitors of tau aggregation, a heparin-induced tau fibril formation assay was used that employed a recombinantly expressed fragment of tau, K18 (Q242-E372), bearing a P301L mutation (Gustke et al. 1994; Hong et al. 1998). […] Total fluorescence (555 nm excitation and 632 nm emission) was measured to identify fluorescent or absorbent compounds at this wavelength. Such compounds may be artifacts that interfere with the Alexa 594 Tau fluorescence polarization assay.
Gustke, N., B. Trinczek, et al. (1994). "Domains of tau protein and interactions with microtubules." Biochemistry 33(32): 9511-22.
Hong, M., V. Zhukareva, et al. (1998).
Li, W. and V. M. Lee (2006). "Characterization of two VQIXXK motifs for tau fibrillization in vitro." Biochemistry 45(51): 15692-701.
von Bergen, M., S. Barghorn, et al. (2001). "Mutations of tau protein in frontotemporal dementia promote aggregation of paired helical filaments by enhancing local beta-structure." J Biol Chem 276(51): 48165-74.
NCGC Assay Protocol Summary:
For screening, 2 uL/well human K18 P301L (15 uM unlabeled and 0.24 uM Alexa 594-labeled tau final concentrations) in reagent buffer (100 mM sodium acetate pH 7) was dispensed into black solid 1536-well plates (Grenier) using a solenoid-based dispenser. Following transfer of 23 nL compound or DMSO vehicle by a pin tool, 2 uL/well heparin (20 uM final concentration) in reagent buffer was added and the plate centrifuged 15 s at 1000 RPM. Plates were incubated 6 hr at 37 C and then 1 uL/well ThT (30 uM final concentration) was added. After a 1 hr ambient incubation, the plates were read by an Envision (Perkin Elmer) to monitor Alexa 594 FP (555 nm excitation and 632 nm emission).
Keywords: NIH Roadmap, MLPCN, MLI, MLSMR, NCGC, qHTS, tau, tauopathies, Alzheimer's disease, fibril, neurodegeneration, aggregation
Potency is the fitted concentration of half-maximal effect; tags give direction and shape of the fitted curve or compound fluorescence and quenching.

Row | SMILES | Potency
1 | Cc1cc2c(cc1C)C(c1cccc(OC(C)C)c1)CC(=O)N2 (configuration not stated) | inactive
2 | Cc1cc(C)c(/C=C/c2onc(C)c2S(=O)(=O)N2CCC(C(=O)Nc3ccc(Cl)cc3C)CC2)c(C)c1 | inactive
3 | CCc1ccc2nc3sc(C(=O)Nc4nnc(CC)s4)c(N)c3cc2c1 | inactive
4 | O=C(Nc1ccc(F)cc1F)c1ccc2c(=O)n3c(nc2c1)CCCCC3 | inactive
5 | CCOc1ccc(CCNC(=O)c2ccc3c(c2)sc2nc(-c4ccc(F)cc4)cn23)cc1OCC | inactive
6 | CC(C)Cn1c(C2CC(=O)N(c3ccccc3Cl)C2)nc2ccccc21 (configuration not stated) | inactive
7 | CCCc1cc(-c2nc(-c3ccc(C)cc3)cs2)ccn1 | inactive
8 | COc1cccc(/C=N/NC(=O)c2[nH]nc3c2CCc2ccccc2-3)c1O | inactive
9 | CCOc1cccc(NC(=O)CC#N)c1 | inactive
10 | Fc1ccc(CSc2nc(NCc3ccccc3)c3ccccc3n2)cc1 | inactive
11 | O=C(Nc1cc(Cl)cc(Cl)c1)c1ccc2c(c1)N(Cc1cccc(Cl)c1)C(=O)c1ccccc1S2=O (configuration not stated) | inactive
12 | COc1ccc(N2CCN(c3ccc([N+](=O)[O-])cc3Cl)CC2)cc1 | inactive
13 | CN(C)c1ccc(C(CNC(=O)c2ccc(F)cc2)c2c[nH]c3ccccc23)cc1 (configuration not stated) | 25.1 µM [quencher] (active)
14 | CCOC(=O)c1ccc(NC(=O)CCn2cnnn2)cc1 | inactive
15 | NNc1nc2c(Cl)cccc2s1 | 15.8 µM [quencher] (active)
16 | COc1cccc(Nc2nc(N)c([N+](=O)[O-])c(NCc3ccco3)n2)c1 | 3.16 µM [quencher] (active)
17 | CCOc1ccccc1C(=O)NCc1ccc2c(c1)CCN2C(=O)c1ccc(F)cc1 | inactive
18 | Cc1nc2c(-c3ccccc3)c(C)nn2c(C)c1CCC(=O)NCCc1ccccc1 | inactive
19 | CCc1ccc(NC(=O)c2sc3nc4c(cc3c2N)CN(CC)CC4)cc1 | 20 µM [quencher] (active)
20 | Cc1ccc(OC(=O)CCC(=O)Nc2ccc(Br)cc2)cc1 | inactive
21 | CCN(CC)c1ccc2oc(=O)c(C)nc2c1 | 12.6 µM [quencher] (active)
22 | O=C(NC(=S)Nc1cccc2c(O)cccc12)c1cccc(Br)c1 | 11.2 µM [quencher] (active)
23 | COc1cccc(NC(=S)N(CCc2c(C)[nH]c3ccccc23)Cc2ccco2)c1 | 12.6 µM [quencher] (active)
24 | O=C(Nc1ccccc1F)C(c1ccccc1)N1Cc2ccccc2C1=O (configuration not stated) | inactive
25 | CCn1c2ccccc2c2cc(NC(=O)CNC)ccc21 | inactive

Row | SMILES | Potency
26 | O=C(NCc1ccccc1)c1cccc(NC(=O)N2CCSc3ncccc32)c1 | inactive
27 | CCOC(=O)c1ccc2c(c1)N(Cc1cccc(OC)c1)C(=O)c1ccccc1S2(=O)=O | inactive
28 | O=C(O)C1CCN(c2ccc([N+](=O)[O-])cc2[N+](=O)[O-])CC1 | inactive
29 | COc1cccc(NC(=O)Nc2ccc3c(c2)N(C)C(=O)c2ccccc2S3)c1 | inactive
30 | COc1ccc(OC)c(NC(=O)CN2CCCN(Cc3cc(C)ccc3C)S2(=O)=O)c1 | inactive
31 | CCn1c2ccccc2c2cc(NC(=O)Nc3ccc([N+](=O)[O-])cc3C)ccc21 | 8.91 µM [quencher] (active)
32 | CCN1CCN(c2nc(Nc3cc(OC)ccc3OC)nc(Nc3cc(OC)ccc3OC)n2)CC1 | 28.2 µM [quencher] (active)
33 | CCc1ccc(NC(=O)C2CCCN2S(=O)(=O)c2ccc3nc(-c4ccccc4)[nH]c3c2)cc1 (configuration not stated) | 25.1 µM [quencher] (active)
34 | Cc1nn(C)cc1/C=N/NC(=O)c1sc2ccccc2c1Cl | inactive
35 | O=C(Cn1cc(/C=N/NC(=O)c2cccc(C(F)(F)F)c2)c2ccccc21)Nc1ccc(F)cc1 | 8.91 µM [quencher] (active)
36 | COCCNC(=O)c1ccccc1NS(=O)(=O)c1ccc(C)c([N+](=O)[O-])c1 | inactive
37 | COc1ccc(OC)c(NC(=O)CCN2CCC(C)CC2)c1 | inactive
38 | COc1ccc(NS(=O)(=O)c2cc(NC(=O)CC(=O)c3ccc([N+](=O)[O-])cc3)ccc2C)cc1 | 7.94 µM [quencher] (active)
39 | O=[N+]([O-])c1cc(S(=O)(=O)Nc2cccc(Cl)c2)ccc1N=Nc1c(O)[nH]c2ccccc12 | 14.1 µM [quencher] (active)
40 | Cc1nc(NNC(=O)c2ccccc2)cc(-c2ccccc2)n1 | inactive
41 | Cc1cc(N/N=C/c2ccccc2F)c2ccccc2n1 | inactive
42 | Cc1nc2ccn(Cc3cccnc3)c(=O)c2cc1C(=O)N1CCN(c2ccccc2F)CC1 | inactive
43 | Cc1ccc(-c2csc(-c3cc(C)on3)n2)cc1 | inactive
44 | CSc1nc(=O)c2c(n1C)NC(=O)CC2c1ccccc1OC(C)C (configuration not stated) | inactive
45 | CCOC(=O)Cn1c(=O)n(C2CCCCC2)c2nc(-c3cccc(OC)c3)nc(C(N)=O)c21 | inactive
46 | CC[C@@H]1Cc2cc(O)ccc2C2=C1c1ccc(O)cc1C[C@H]2CC | 5.01 µM [quencher] (active) and 10 µM [quencher] (active)
47 | COc1cccc(C(=O)Nc2nc3ccc(S(C)(=O)=O)cc3s2)c1 | inactive
48 | CCOc1ccccc1CNC(=O)Nc1cn(CC(C)C)c(=O)c2ccccc12 | inactive
49 | O=C(CCN1C(=O)c2ccccc2C1=O)Nc1ccncc1 | inactive
50 | Cc1ccc(Cl)cc1NC(=O)CCS(=O)(=O)c1ccc(Br)s1 | inactive

Row | SMILES | Potency
51 | O=C(Cn1cc(SCc2ccccc2)c2ccccc21)N1CCCCC1 | inactive
52 | Cc1cccc(OCCSc2nc3ccccc3n2CC(=O)N2CCCCC2)c1C | inactive
53 | COc1ccc(C(=O)NCC(c2ccc(N(C)C)cc2)N2CCc3ccccc32)c(OC)c1 (configuration not stated) | inactive
54 | CCCNc1ncnc2c1c(-c1ccccc1)cn2-c1ccc(OCC)cc1 | inactive
55 | Cc1ccc(CN2CCc3nc(N4CCN(C)CC4)ncc3C2)cc1 | inactive
56 | Cc1ccc(C(=O)NNC(=O)c2cc3cc4ccccc4nc3s2)cc1 | inactive
57 | COc1ccccc1/C=C/c1nc(C#N)c(NC(C)c2ccccc2)o1 (configuration not stated) | 11.2 µM [quencher] (active)
58 | Cc1c(C(=O)Nc2cccc(Cl)c2)oc2ccc(S(=O)(=O)N3CCOCC3)cc12 | inactive
59 | O=C(N/N=C/c1c[nH]c2ccccc12)c1cc2ccccc2o1 | inactive
60 | COc1ccc(NC(=O)Nc2cccc(-c3noc(C)n3)c2)cc1 | inactive
61 | Cc1ccc(C)c(N2CCN(C(=O)Cn3ncc4c(=O)oc5ccc(C)cc5c43)CC2)c1 | inactive
62 | CCOc1ccccc1Oc1cn[nH]c1-c1ccc(OC)cc1O | 12.6 µM [quencher] (active)
63 | CCN1/C(=C/c2ccc3ccc(C)cc3[n+]2CC)Sc2ccccc21 | inactive
64 | Nc1cccc(CCc2nc3ccccc3[nH]2)c1 | inactive
65 | Cc1ccc(Nc2ccccc2N)cc1 | inactive
66 | CC1=C(C(=O)OCC(C)C)C(c2ccc(OCc3ccccc3)cc2)N2C(=O)CCSC2=N1 (configuration not stated) | inactive
67 | COc1ccc(/C=N/N=C/c2c[nH]c(=O)c(C#N)c2Nc2ccccc2)cc1 | inactive
68 | COc1ccccc1CSc1nc2ccccc2[nH]1 | inactive
69 | O=C(Cn1c(=O)n(-c2ccc(F)cc2)c(=O)c2sccc21)Nc1cccc(C(F)(F)F)c1 | inactive
70 | Cc1cc(Nc2ccccc2)n(C(=O)c2ccc(N)cc2)n1 | 25.1 µM [quencher] (active)
71 | COc1ccc(/C=C/c2nc(C#N)c(NCc3ccc(F)cc3)o2)cc1OC | inactive
72 | O=C(Cn1cc(SCc2cccc(Cl)c2)c2ccccc21)N1CCCCC1 | inactive
73 | COC(=O)CCNC(=O)c1ccc2[nH]c(C)c(C)c2c1 | inactive
74 | O=C(COc1ccccc1)NCc1ccc2c(c1)CCN2C(=O)c1ccc(F)cc1 | inactive
75 | CCCN(CCC)S(=O)(=O)c1ccc(C(=O)Nc2sc3c(c2C(=O)OC)CCN(CC)C3)cc1 | inactive

Row | SMILES | Potency
76 | O=C(NCCc1c[nH]c2ccccc12)C(=O)NCC1CCCO1 (configuration not stated) | inactive
77 | CCCCCn1c(=O)[nH]c2cc(C(=O)Nc3cc(C)cc(C)c3)ccc2c1=O | inactive
78 | CCOc1ccc(-n2c(C)nc3c(cnn3-c3ccc(C)cc3)c2=O)cc1 | inactive
79 | CC(=O)Nc1ccc(NC(=O)C2CCCN(S(=O)(=O)c3ccc4c(c3)CCCC(=O)N4)C2)cc1 (configuration not stated) | inactive
80 | O=C(CCCN1C(=O)/C(=C\c2ccco2)SC1=S)Nc1cccc2ccccc12 | inactive
81 | CCc1ccc(CN(Cc2ccco2)C(=O)c2ccccc2Cl)cc1 | inactive
82 | c1ccc(Nc2n[nH]nc2-c2ccccc2)cc1 | inactive
83 | CCOc1ccccc1C(=O)NCC(c1ccc(N(C)C)cc1)N1CCCC1 (configuration not stated) | inactive
84 | CCC(=O)c1ccc(OCC(=O)Nc2ccc3nc(C)sc3c2)cc1 | inactive
85 | Fc1ccc(C(Nc2ccc(Cl)c(C(F)(F)F)c2)c2nnc(-c3ccccc3)o2)cc1 (configuration not stated) | inactive
86 | Cc1ccc2nc(/C(C#N)=C/c3ccc(-c4ccc(C(=O)OC(C)C)cc4)o3)[nH]c2c1 | inactive
87 | CC1(C)CN=C(N2CCN(c3ncnc4sc5c(c34)CCCC5)CC2)S1 | inactive
88 | O=C(CC1SC(=Nc2ccccc2)N(Cc2ccccn2)C1=O)Nc1cccc(Cl)c1 (configuration not stated) | 10 µM [quencher] (active)
89 | COc1ccc(N2CCN(S(=O)(=O)c3ccc(-c4coc(C)n4)cc3)CC2)cc1 | inactive
90 | COc1ccc(-c2c(C)cc3oc(=O)cc(-c4ccccc4)c3c2C)cc1F | inactive
91 | CCc1nnc(NC(=O)C2CCCN2S(=O)(=O)c2ccccc2)s1 (configuration not stated) | inactive
92 | NS(=O)(=O)c1ccc(NC(=S)NC(=O)c2cccc(Br)c2)cc1 | inactive
93 | Oc1ccc(N2CCN(C(=S)NCc3ccccc3)CC2)cc1 | inactive
94 | CCOC(=O)C1CCN(C(=O)Nc2cccc(OC)c2)CC1 | inactive
95 | COc1cccc(CNC(=O)Cc2csc3nc(-c4ccccc4)cn23)c1 | inactive
96 | COC(=O)c1ccc(NC(=O)c2cnn(-c3ccc(Cl)cc3)c2C2CCN(C(=O)OC(C)(C)C)CC2)cc1 | inactive
97 | COc1cc(/C=N/Nc2nc3ccccc3s2)ccc1O | 12.6 µM [quencher] (active)
